Measurements: PubChem BioAssay (EPA / NIEHS)
The source holds several records for some structures; these can differ, active in one and inactive in another. The source made the active and inactive calls. How the source made its calls: active means hit-call score of the fitted dose curve at least 0.9, where 1 is the maximum; inactive means score below 0.9.

assay: APR_HepG2_StressKinase_24hr: Apredica 24-hour HepG2 Assay for Stress Kinase (AID 2282922); details: HepG2 stress kinase (phospho-c-Jun) imaging, actives raise or lower the signal
Experimental: APR_HepG2_24hr is a cell-based, multiplexed-readout assay that uses HepG2, a human liver cell line, with measurements taken at 24 hours after chemical dosing in a 384-well plate.APR_HepG2_StressKinase_24hr is one of 10 assay component(s) measured or calculated from the APR_HepG2_24hr assay. It is designed to make measurements of enzyme activity, a form of enzyme reporter, as detected with fluorescence intensity signals by HCS Fluorescent Imaging technology.Data from the assay component APR_HepG2_StressKinase_24hr was analyzed into 1 assay endpoint. This assay endpoint, APR_HepG2_StressKinase_24hr, was analyzed with bidirectional fitting relative to DMSO as the negative control and baseline of activity. Using a type of enzyme reporter, measures of protein for gain or loss-of-signal activity can be used to understand the signaling at the pathway-level as they relate to the gene . Furthermore, this assay endpoint can be referred to as a primary readout, because this assay has produced multiple assay endpoints where this one serves a signaling function. To generalize the intended target to other relatable targets, this assay endpoint is annotated to the cell cycle intended target family, where the subfamily is stress response.
Cells were treated with dimethyl sulfoxide (DMSO) as a solvent control at a final concentration of 0.5% v/v or with compounds in DMSO with a resulting final DMSO concentration of 0.5% v/v. Compound treatment was done at concentrations of 0.39, 0.78, 1.56, 3.12, 6.24, 12.5, 25, 50, 100, and 200 uM in duplicate on each plate. Cells were treated with compounds for 1, 24, or 72 hr. Carbonyl […] m-chloro-phenylhydrazone (CCCP) and taxol were used as positive controls for mitochondrial function and cytoskeletal stability, respectively; DMSO served as the negative control for this experiment. Cells were fixed by the direct addition of 50 uL formaldehyde in Hank's Balanced Salt Solution (HBSS) to a final concentration of 3.7%. After incubation in the fixation medium for 30 min at room temperature (293-298 K), cells were rinsed twice with HBSS and treated with cell permeabilization buffer (16 uL of 0.5% Triton X-100) for 10 min at room temperature (293-298 K) before labeling. For mitochondrial membrane potential and mitochondrial measurements, pre-fixed cells were incubated with 50 uL of MitoTracker Red CMXRos (Invitrogen) at a concentration of 250 nM for 30 min before fixation. In the remaining cases, post-fixed cells were labeled by incubation with a multiplexed mixture of primary antibodies in HBSS for 60 min at room temperature (293-298 K) to detect immunoreactivity of c-Jun (1:500), phospho-histone H3 (1:100), phospho-histone H2A.x (1:200), p53 (1:400), alpha-tubulin (1:200) and Hoechst 33342 (2 ug/mL). Cells were labeled for multiplexed imaging on two separate plates: a) Hoechst 33342, MitoTracker Red, phospho-histone H3, and alpha-tubulin, and b) Hoechst 33342, phospho-histone H2A.x, and c-Jun. A final rinse with HBSS (50 uL) was performed before analysis. The primary and secondary antibodies for the proteins were phospho-histone H3 (rabbit anti-phospho-histone H3 and FITC-donkey anti-rabbit IgG), phospho-histone H2A.x (mouse anti-phospho-histone H2A.x and FITC-donkey anti-mouse IgG), c-Jun (rabbit anti-phospho-c-Jun and Cy3-donkey anti-rabbit IgG), p53 (sheep anti-p53 and Cy5-donkey anti-sheep IgG), alpha-tubulin (mouse anti-alpha-tubulin and Cy5-donkey anti-mouse IgG). These antibodies are available as the CellCiphr HepG2 assay kit (Millipore).Digital images of each well were captured using a Cellomics ArrayScan VTI (Thermo Scientific Cellomics) (0.8 NA objective, 0.63x optical coupler, and XF-93 filter set) at 20x magnification. The images were acquired using the autofocus feature of the ArrayScan instrument, which entails the following steps. First, the camera focuses on channel 1 (Hoechst 33342), where nuclei are identified. Second, a Z offset of 1 um is used for capturing mitochondria (MitoTracker Red). […]

Row | Compound | outcome | AC50
1 | CC(C)Oc1cc(-n2nc(C(C)(C)C)oc2=O)c(Cl)cc1Cl | inactive | –
2 | COP(=S)(OC)Oc1nc(Cl)c(Cl)cc1Cl | inactive | –
3 | C=CCC1=C(C)[C@@H](OC(=O)[C@@H]2[C@@H](C=C(C)C)C2(C)C)CC1=O | inactive | –
4 | C#CCOS(=O)OC1CCCCC1Oc1ccc(C(C)(C)C)cc1 (stereo not given) | inactive | –
5 | O=C(Nc1ccccc1)Nc1ccnc(Cl)c1 | inactive | –
6 | OC(c1ccc(Cl)cc1)(c1cncnc1)c1ccccc1Cl (stereo not given) | inactive | –
7 | O=C(O)c1nc(Cl)ccc1Cl | inactive | –
8 | CCOc1cc(Oc2ccc(C(F)(F)F)cc2Cl)ccc1[N+](=O)[O-] | inactive | –
9 | Oc1ccccc1-c1ccccc1 | inactive | –
10 | CCOC(=O)CC(SP(=S)(OC)OC)C(=O)OCC (stereo not given) | inactive | –
11 | C=CC1(C)OC(=O)N(c2cc(Cl)cc(Cl)c2)C1=O (stereo not given) | inactive | –
12 | CS/C(C)=N/OC(=O)N(C)SN(C)C(=O)O/N=C(\C)SC | inactive | –
13 | CC(C)(C)c1ccc(CSc2cnn(C(C)(C)C)c(=O)c2Cl)cc1 | inactive | –
14 | CCNc1nc(Cl)nc(NCC)n1 | inactive | –
15 | CON(C)C(=O)Nc1ccc(Cl)c(Cl)c1 | inactive | –
16 | CCON=C(CC)C1=C(O)CC(c2c(C)cc(C)cc2C)CC1=O (stereo not given) | inactive | –
17 | Cc1c(F)c(F)c(COC(=O)C2C(/C=C(\Cl)C(F)(F)F)C2(C)C)c(F)c1F (stereo not given) | inactive | –
18 | CCCN(CCC)c1c([N+](=O)[O-])cc(S(N)(=O)=O)cc1[N+](=O)[O-] | inactive | 116 µM (active)
19 | N#CC(CCc1ccc(Cl)cc1)(Cn1cncn1)c1ccccc1 (stereo not given) | inactive | –

Row | Compound | outcome | AC50
20 | COc1nc(C)nc(NC(=O)NS(=O)(=O)c2ccccc2CCC(F)(F)F)n1 | inactive | –
21 | CCCC1COC(Cn2cncn2)(c2ccc(Cl)cc2Cl)O1 (stereo not given) | inactive | –
22 | CN(C)C(=S)SSC(=S)N(C)C | inactive | –
23 | CC1COC(Cn2cncn2)(c2ccc(Oc3ccc(Cl)cc3)cc2Cl)O1 (stereo not given) | inactive | –
24 | CO/C=C(/C(=O)OC)c1ccccc1Oc1cc(Oc2ccccc2C#N)ncn1 | inactive | –
25 | CCNc1nc(Cl)nc(NC(C)C)n1 | inactive | –
26 | N#Cc1cc(Br)c(O)c(Br)c1 | inactive | –
27 | C=CCC1=C(C)C(OC(=O)C2C(C=C(C)C)C2(C)C)CC1=O (stereo not given) | inactive | 32.4 µM (active)
28 | N#Cc1nn(-c2c(Cl)cc(C(F)(F)F)cc2Cl)c(N)c1S(=O)C(F)(F)F (stereo not given) | inactive | –
29 | CCc1nn(C)c(C(=O)NCc2ccc(C(C)(C)C)cc2)c1Cl | inactive | –
30 | CCCCNC(=O)n1c(NC(=O)OC)nc2ccccc21 | – | 45.6 µM (active)
31 | CC1=C(C(=O)Nc2ccccc2)SCCO1 | inactive | –
32 | Cc1cc(Cl)ccc1OCC(=O)O | inactive | –
33 | CCCCOC(=O)c1ccccc1C(=O)OCCCC | inactive | –
34 | COC(=O)C(C)Oc1ccc(Oc2ccc(Cl)cc2Cl)cc1 (stereo not given) | inactive | –
35 | COc1ccc(C(c2ccc(OC)cc2)C(Cl)(Cl)Cl)cc1 | inactive | –
36 | CCOC(=O)C(Cl)Cc1cc(-n2nc(C)n(C(F)F)c2=O)c(F)cc1Cl (stereo not given) | inactive | –
37 | COc1nc(C)nc(NC(=O)NS(=O)(=O)c2ccccc2Cl)n1 | inactive | –
38 | CC(C)C1(C)N=C(c2nc3ccccc3cc2C(=O)O)NC1=O (stereo not given) | inactive | –
